ssDAF-12 act: activates DAF-12 receptor from parasite S. stercoralis | AID 652126 | HEK293 ssDAF-12/GRIP1 lit1-tk-luc reporter, luminescence; % of 3 µM dafachronic acid response | 1% of 370,000 active | activation, % at 6.8 µM;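 active = activation above the mean over all tested compounds plus 3 SD, cut at about 0.9% in these data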
hgDAF-12 ag: activates the H. glycines DAF-12 receptor ligand-binding domain; 1.8% of 370,000 active; HEK293 GAL4-hgDAF12 UAS-luciferase reporter, agonist luminescence; normalized to butyrate control; activation, % at 6.8 µM;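 active = activation above a cutoff set at the mean of all screened compounds plus 3 SD, cut at about 10% in these data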
SMARCA2 act: increases SMARCA2 function in MMTV reporter cells; MG213 cells, MMTV-luciferase reporter, dexamethasone, overnight; 1% of 370,000 active; AID 652017; activation, % at 9.1 µM; in the data active = activation above about 7.8%
hcDAF-12 act: H. contortus DAF-12 activation, primary screen; HEK293 hcDAF-12 lit1-tk-luc reporter, luminescence; 0% DMSO, 100% Δ7-dafachronic acid; activation, % at 6.8 µM; 1.4% of 370,000 active;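 active = activation above the mean of all tested compounds plus 3 SD, cut at about 5.5% in these data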
DAX1 inh-1: inhibitors of human orphan nuclear receptor DAX1 (NR0B1). inhibition, % at 6.75 µM. HEK293 Gal4-DAX1 luciferase reporter, luminescence. AID 504766. 0.99% of 340,000 active. P51843;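 active = inhibition above the mean over all tested compounds plus 3 SD, cut at about 4.2% in these data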;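 also: inhibition shows as a rise in luminescence from relieved DAX1 repression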
Target sequence (P51843 207-470 limits assumed): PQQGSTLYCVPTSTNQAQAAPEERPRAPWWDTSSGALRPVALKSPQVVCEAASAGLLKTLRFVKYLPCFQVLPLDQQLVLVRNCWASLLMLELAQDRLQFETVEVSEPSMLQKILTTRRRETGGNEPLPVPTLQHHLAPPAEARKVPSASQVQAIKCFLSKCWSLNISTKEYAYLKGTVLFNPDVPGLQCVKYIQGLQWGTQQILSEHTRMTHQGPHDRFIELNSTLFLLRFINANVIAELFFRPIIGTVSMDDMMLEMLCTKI
DAX1 inh-2: DAX1 (NR0B1) inhibition, primary screen | HEK293T StAR-luciferase reporter, SF-1/DAX-1 repression relief | inhibition, % at 6.8 µM | 1.1% of 370,000 active;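 active = inhibition above the mean over all tested compounds plus 3 SD, cut at about 3.6% in these data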;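 also: higher inhibition means more luminescence from relief of DAX-1 repression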
SMARCA2 act conf: SMARCA2 activation, confirmation screen | activation, % at 9.1 µM | AID 652260 | MG213 cells, MMTV-luciferase with dexamethasone, luminescence, overnight; MG213 cells expressing E1A, Rb sequestered; DMSO wells 0%, reference activator 100% | 30% of 3,500 active | shares compounds with SMARCA2 act;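 active = activation above its plate's cutoff, the mean activation of tested wells plus 3 SD, cut at about 7.9% in these data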
GAL4-VP16 Luc: activates GAL4-VP16 luciferase, flagging SMARCA2 activator hits. shares compounds with SMARCA2 act. HEK293 GAL4-VP16 pG5luc reporter, luciferase luminescence; scaled: DMSO wells 0%, SAHA wells 100%. activation, % at 9.1 µM. 41% of 3,500 active. AID 686939;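 active = activation above the solvent-only control well mean plus 3 SD, averaged across control plates, cut at about 5.2% in these data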
Large screens that a line does not name were inactive (follow-up assays come after a bar, where shown). Sampled rows, rich in hits. Any-hit rate of the full collection: about 4.8%.

CCOC(=O)Nc1ccc(NC(=O)c2ccccc2F)cc1	SMARCA2 act 9.0 | SMARCA2 act conf 9.5 | GAL4-VP16 Luc 8.5
O=C1C2C3CCC(O3)C2C(=O)N1c1nccs1 (configuration not stated)	SMARCA2 act 9.5 | SMARCA2 act conf inactive | GAL4-VP16 Luc inactive
CCN1CCN(C(=O)C2CCN(Cc3nc(-c4cccc(Cl)c4)oc3C)CC2)CC1	none
Cc1ccc(C(=O)N(C)Cc2nc3ccccc3c(=O)[nH]2)cc1NC(=O)c1ccco1	SMARCA2 act 8.1 | SMARCA2 act conf inactive | GAL4-VP16 Luc inactive
CS(=O)(=O)c1ccccc1-c1nc(-c2ccc(C(F)(F)F)cc2)no1	none
FC(F)(F)c1cnc(-c2cnc3c(-c4ccc(Cl)cc4)cnn3c2)c(Cl)c1	none
Cc1cc(C)c(C#N)c(SCc2ccccc2C)n1	none
CCCNc1ccc(C(=O)OCC)cc1[N+](=O)[O-]	SMARCA2 act 9.3 | SMARCA2 act conf 8.4 | GAL4-VP16 Luc inactive
CCOc1cc(N2CCOCC2)c(OCC)cc1NC(=O)c1cc(C)cc(C)c1	none
COc1ccc(C(CC(=O)O)NC(=O)Nc2ccccc2)cc1OC (configuration not stated)	none
Nc1ncnc(Sc2ncccn2)c1[N+](=O)[O-]	SMARCA2 act 18 | SMARCA2 act conf inactive | GAL4-VP16 Luc inactive
Cn1nc(C(F)(F)F)c(-c2ccccc2)c1NC(=O)CCC(=O)O	none (no result: DAX1 inh-1)
O=C(NN=C1CCCC1)c1ccc(O)cc1O	none
Cn1c(-c2nnn(-c3ccc(F)cc3)n2)cc2ccccc21	SMARCA2 act 8.8, hcDAF-12 act 12 (no result: DAX1 inh-1) | SMARCA2 act conf inactive | GAL4-VP16 Luc 8.4
O=C(NCCC1=CCCCC1)C1CCCN(S(=O)(=O)c2cccc3cccnc23)C1 (configuration not stated)	SMARCA2 act 10 | SMARCA2 act conf inactive | GAL4-VP16 Luc inactive
C/C(=N\NC(=O)c1ccncc1)c1cccs1	none
Cn1c(=O)c2c(ncn2CC(=O)Nc2nc(-c3ccc(F)c(F)c3)cs2)n(C)c1=O	none
CCN(CC)CCCNC(=O)Cc1c(C(=O)O)n(C)c2ccccc12	none
COc1ncnc2c1oc1ccccc12	SMARCA2 act 12 | SMARCA2 act conf 13 | GAL4-VP16 Luc 6.0
COc1ccc(-c2csc(NC(=O)CSc3nc(C)cs3)n2)cc1	none
CC(Oc1ccccc1)C(=O)N1CCCc2ccccc21 (configuration not stated)	none
Cc1ccc(S(=O)(=O)N2CCOCC2)cc1C(=O)OCC(=O)NC1CC1	SMARCA2 act 9.3 | SMARCA2 act conf inactive | GAL4-VP16 Luc inactive
O=C(CCl)Oc1ccc2occ(C(=O)c3cccs3)c2c1	SMARCA2 act 8.6 | SMARCA2 act conf inactive | GAL4-VP16 Luc 6.5
COc1cc(OC)cc(N2CCN(S(=O)(=O)c3ccc(-n4cnnn4)cc3)CC2)c1	SMARCA2 act 9.6 | SMARCA2 act conf inactive | GAL4-VP16 Luc inactive
COc1cc(CN(C(=S)NCC(=O)N2CCCC2)C2CCCC2)cc(OC)c1OC	none
COc1ccc(O)c(/C=N/n2c(-c3ccco3)csc2=Nc2cccnc2)c1	none
Cc1cc(C)cc(OCC(=O)OCC(=O)c2ccc3c(c2)NC(=O)CO3)c1	none
Cc1ccc2cccc(N=Cc3c(C)[nH]n(-c4ccccc4)c3=O)c2n1	SMARCA2 act 14 | SMARCA2 act conf inactive | GAL4-VP16 Luc 8.1
CCCOC(=O)CC1C(=O)NCCN1Cc1ccccc1C (configuration not stated)	SMARCA2 act 9.5 | SMARCA2 act conf inactive | GAL4-VP16 Luc inactive
CN1CCN(C(=O)c2cn(C)c3ccc(S(=O)(=O)N(C)C4CCCCC4)cc3c2=O)CC1	SMARCA2 act 8.5 | SMARCA2 act conf inactive | GAL4-VP16 Luc inactive
Cn1c(N)c(C(=O)COC(=O)C2Cc3ccccc3CN2S(C)(=O)=O)c(=O)n(C)c1=O (configuration not stated)	SMARCA2 act 8.4 | SMARCA2 act conf inactive | GAL4-VP16 Luc inactive
CSc1ccccc1OCc1cc(C(=O)N(C)Cc2ccc(C)o2)no1	none
COc1ccc(NC(=O)C2CCCN(c3nccc(C)n3)C2)cc1 (configuration not stated)	none
O=C(/C=C/c1ccccc1)NC(=O)c1ccccc1O	hgDAF-12 ag 12, SMARCA2 act 9.6 | SMARCA2 act conf 11 | GAL4-VP16 Luc 6.4
COc1ccc(NC(=O)c2ccc(Oc3ncccn3)cc2)cc1	SMARCA2 act 9.4 | SMARCA2 act conf inactive | GAL4-VP16 Luc inactive
CCc1nnc(NC(=O)/C=C/c2ccco2)s1	none
CCN(CC)CCOc1nc(C)nc2c1oc1ccccc12	SMARCA2 act 8.5 | SMARCA2 act conf inactive | GAL4-VP16 Luc inactive
O=C(CSc1nnc(-c2ccncc2)n1CC1CCCO1)Nc1cccc(O)c1 (configuration not stated)	SMARCA2 act 8.3 | SMARCA2 act conf inactive | GAL4-VP16 Luc inactive
COc1ccc2[nH]c(=O)c(C(c3nnnn3C(C)(C)C)N(Cc3ccco3)CC3CCCO3)cc2c1 (configuration not stated)	SMARCA2 act 11.6 | SMARCA2 act conf inactive | GAL4-VP16 Luc inactive
CC(C)CCn1c(Sc2nc3ccccc3o2)nc2c1c(=O)[nH]c(=O)n2C	SMARCA2 act 8.1 | SMARCA2 act conf inactive | GAL4-VP16 Luc inactive
CCOC(=O)c1ccc(CNCc2ccc(C)cc2)cc1	SMARCA2 act 9.1 | SMARCA2 act conf inactive | GAL4-VP16 Luc inactive
CC1CC(C)CN(CCOCCSc2ccc(Cl)cc2)C1 (configuration not stated)	none
CC(=O)N1CCCc2cc(S(=O)(=O)NC(C(=O)NC3CCCCC3)C(C)C)ccc21 (configuration not stated)	none
COc1ccc(-n2nc(C(=O)NCC(=O)N3CCN(c4ccccn4)CC3)c3ccccc3c2=O)cc1	SMARCA2 act 11 | SMARCA2 act conf inactive | GAL4-VP16 Luc inactive
CCN(CC(=O)Nc1c(F)cccc1F)C(=O)c1cn2ccccc2n1	none
Cc1c(C(=O)N2CCN(Cc3cccs3)CC2)oc2ccccc12	none
C=CCNc1nc2ccccc2nc1NS(=O)(=O)c1cccc(C)c1	none
COc1ccccc1C(=O)N/C(=C\c1cn(C)c2ccccc12)C(=O)N1CCCC1	none

Bioassay records deposited in PubChem BioAssay by The Scripps Research Institute Molecular Screening Center.
